Broadly, the AC50 is the concentration at which the activity in the assay is half-maximal.

Inconclusive results are not listed. Active and inactive are the calls of the source. How the source made its calls: active means hit-call score of the fitted dose curve at least 0.9, where 1 is the maximum; inconclusive means response in the unintended direction; inactive means score below 0.9.

Experiment [1] addresses human Peroxisome Proliferator-activated Receptor alpha (PPARa), PPARA (gene 5465) (UniProt Q07869). Put plainly: ATG_PPARa_TRANS: Attagene TRANS-FACTORIAL HepG2 Assay for human Peroxisome Proliferator-activated Receptor alpha (PPARa) (AID 2283001).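 On AC50: potency for gain of reporter signal over DMSO so agonist or activator.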 Put shortly:
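Transfected HepG2 cells treated with test chemical for 24 h. RNA isolated, reverse-transcribed with oligo(dT), PCR-amplified, FAM-labelled and HpaI-digested. Fragments sized by capillary electrophoresis; gain-of-signal fit relative to DMSO.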

Experiment [2] concerns the target Peroxisome proliferator-activated receptor gamma (Homo sapiens) (UniProt P37231). Kind of experiment: ATG_PPARg_TRANS: Attagene TRANS-FACTORIAL HepG2 Assay for human Peroxisome Proliferator-activated Receptor-gamma (PPARg) (AID 2283007). Put shortly:
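Chimeric NR-Gal4 transactivation is measured in transiently transfected HepG2 cells by reporter mRNA induction at 24 h. Detection uses RT-PCR with fluorescent labelling and capillary electrophoresis; DMSO defines baseline.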

Experiment [3] has as its target Nuclear receptor subfamily 1 group I member 2 (Homo sapiens) (UniProt O75469). Kind of experiment: ATG_PXR_TRANS: Attagene TRANS-FACTORIAL HepG2 Assay for human Pregnane X Receptor (PXR) (AID 2283008). In short, it runs like this: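 Multiplexed TRANS reporter panel in HepG2; this component tracks PXR-Gal4-driven reporter mRNA after 24 h dosing, measured by RT-PCR with capillary electrophoresis fluorescence, fitted against DMSO.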

Experiment [4] addresses human RAR-related Orphan Receptor beta (RORb), RORB (gene 6096) (UniProt Q92753). Put plainly: ATG_RORb_TRANS: Attagene TRANS-FACTORIAL HepG2 Assay for human RAR-related Orphan Receptor beta (RORb) (AID 2283010). In short, it runs like this:
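Multiplexed transcription-factor reporter assay: HepG2 cells transiently carrying NR-Gal4/GAL4-UAS constructs, 24 h treatment, mRNA quantified by RT-PCR plus capillary electrophoresis fluorescence; activity scored as induction over DMSO.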

The target in experiment [5] is human RAR-related Orphan Receptor gamma (RORg), RORC (gene 6097) (UniProt P51449). Kind of experiment: ATG_RORg_TRANS: Attagene TRANS-FACTORIAL HepG2 Assay for human RAR-related Orphan Receptor gamma (RORg) (AID 2283011). In short, it runs like this:
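HepG2 cells transiently transfected with GAL4-UAS reporter units and chimeric RORg-Gal4 construct; after 24 h chemical exposure, reporter mRNA measured by RT-PCR with fluorescent capillary electrophoresis, gain of signal fitted against DMSO.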

Experiment [6] deals with Retinoic acid receptor RXR-alpha (Homo sapiens) (UniProt P19793). Put plainly: ATG_RXRa_TRANS: Attagene TRANS-FACTORIAL HepG2 Assay for human Retinoid X Receptor alpha (RXRa) (AID 2283012). Put shortly: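 Chimeric NR-GAL4 trans-activation in HepG2, 24 h treatment; reporter transcripts quantified by fluorescence on capillary electrophoresis, analysed for upward change from DMSO.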
Chain of Retinoic acid receptor RXR-alpha (Homo sapiens) (P19793 whole entry, looked up, the tested form may be a part): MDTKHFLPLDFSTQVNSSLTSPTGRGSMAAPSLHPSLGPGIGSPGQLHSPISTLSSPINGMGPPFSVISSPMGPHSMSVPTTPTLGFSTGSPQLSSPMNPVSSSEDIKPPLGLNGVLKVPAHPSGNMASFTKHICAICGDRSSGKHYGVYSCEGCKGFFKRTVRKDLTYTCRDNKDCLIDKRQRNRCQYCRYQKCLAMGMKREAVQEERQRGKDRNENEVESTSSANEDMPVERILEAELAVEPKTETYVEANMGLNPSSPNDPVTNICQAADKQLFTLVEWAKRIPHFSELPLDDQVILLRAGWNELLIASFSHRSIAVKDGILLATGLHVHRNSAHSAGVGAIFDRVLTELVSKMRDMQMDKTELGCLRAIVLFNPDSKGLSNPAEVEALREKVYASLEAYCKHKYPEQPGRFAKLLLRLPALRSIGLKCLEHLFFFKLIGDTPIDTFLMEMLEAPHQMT

Experiment [7] concerns the target human Thyroid Receptor alpha (THRa1), THRA (gene 7067) (UniProt P10827). Kind of experiment: ATG_THRa1_TRANS: Attagene TRANS-FACTORIAL HepG2 Assay for human Thyroid Receptor alpha (THRa1) (AID 2283014). Put shortly: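 HepG2 cells transiently transfected with chimeric NR-Gal4 and GAL4-UAS reporter units, dosed 24 h. Reporter mRNA quantified by RT-PCR, fluorescent labeling, HpaI digestion and capillary electrophoresis; gain-of-signal fit versus DMSO.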

Experiment [8] concerns the target human Retinoid X Receptor beta (RXRb), RXRB (gene 6257) (UniProt P28702). Put plainly: ATG_RXRb_TRANS: Attagene TRANS-FACTORIAL HepG2 Assay for human Retinoid X Receptor beta (RXRb) (AID 2283013). Put shortly: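 After a 24 h incubation with test chemical, transfected HepG2 cells carrying NR-Gal4 fusions and GAL4-UAS reporter transcription units yield RNA whose reporter cDNA is FAM-labelled, HpaI-cut and sized by capillary electrophoresis; increases over DMSO are scored.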

The target in experiment [9] is Retinoic acid receptor alpha (Homo sapiens) (UniProt P10276). Kind of experiment: ATG_RARa_TRANS: Attagene TRANS-FACTORIAL HepG2 Assay for human Retinoic Acid Receptor alpha (RARa) (AID 2283005). In short, it runs like this: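 Reporter transcripts, measured by RT-PCR with fluorescent labeling and capillary electrophoresis after 24 h dosing, reflect activity of an exogenous human RARa–GAL4 fusion in transiently transfected HepG2. Fitted for increase relative to DMSO.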

Experiment [10] has as its target human Retinoic Acid Receptor gamma (RARg), RARG (gene 5916) (UniProt P13631). Put plainly: ATG_RARg_TRANS: Attagene TRANS-FACTORIAL HepG2 Assay for human Retinoic Acid Receptor gamma (RARg) (AID 2283009). In short, it runs like this:
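Gain-of-signal relative to DMSO is reported from fluorescent capillary electrophoresis of RT-PCR reporter products. These came from HepG2 cells expressing transfected RARg-GAL4 chimeras with UAS reporters, harvested 24 h after dosing.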

Experiment [11] addresses human Peroxisome Proliferator-activated Receptor delta (PPARd), PPARD (gene 5467) (UniProt Q03181). Kind of experiment: ATG_PPARd_TRANS: Attagene TRANS-FACTORIAL HepG2 Assay for human Peroxisome Proliferator-activated Receptor delta (PPARd) (AID 2283002). Put shortly: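 Read-out is induced reporter mRNA, quantified by RT-PCR with fluorescent labelling and capillary electrophoresis after 24 h dosing. Cells are HepG2 transiently carrying multiple GAL4-UAS reporter units driven by exogenous NR-GAL4 chimeras; DMSO serves as baseline.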

Chain of human RAR-related Orphan Receptor gamma (RORg), RORC (gene 6097) (P51449 whole entry, looked up, the tested form may be a part): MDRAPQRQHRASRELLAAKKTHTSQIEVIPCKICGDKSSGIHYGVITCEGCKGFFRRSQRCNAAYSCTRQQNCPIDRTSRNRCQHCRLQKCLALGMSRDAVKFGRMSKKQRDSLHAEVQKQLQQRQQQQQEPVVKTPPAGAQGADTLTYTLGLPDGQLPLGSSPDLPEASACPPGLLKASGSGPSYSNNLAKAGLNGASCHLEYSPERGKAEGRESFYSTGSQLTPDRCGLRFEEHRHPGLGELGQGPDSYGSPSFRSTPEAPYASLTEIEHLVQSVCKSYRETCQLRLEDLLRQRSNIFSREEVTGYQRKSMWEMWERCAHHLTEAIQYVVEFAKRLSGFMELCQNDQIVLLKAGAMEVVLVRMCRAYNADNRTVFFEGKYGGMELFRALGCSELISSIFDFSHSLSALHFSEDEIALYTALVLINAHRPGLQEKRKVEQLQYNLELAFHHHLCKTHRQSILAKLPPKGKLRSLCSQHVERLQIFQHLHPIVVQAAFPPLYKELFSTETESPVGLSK
Chain of human Thyroid Receptor alpha (THRa1), THRA (gene 7067) (P10827 whole entry, looked up, the tested form may be a part): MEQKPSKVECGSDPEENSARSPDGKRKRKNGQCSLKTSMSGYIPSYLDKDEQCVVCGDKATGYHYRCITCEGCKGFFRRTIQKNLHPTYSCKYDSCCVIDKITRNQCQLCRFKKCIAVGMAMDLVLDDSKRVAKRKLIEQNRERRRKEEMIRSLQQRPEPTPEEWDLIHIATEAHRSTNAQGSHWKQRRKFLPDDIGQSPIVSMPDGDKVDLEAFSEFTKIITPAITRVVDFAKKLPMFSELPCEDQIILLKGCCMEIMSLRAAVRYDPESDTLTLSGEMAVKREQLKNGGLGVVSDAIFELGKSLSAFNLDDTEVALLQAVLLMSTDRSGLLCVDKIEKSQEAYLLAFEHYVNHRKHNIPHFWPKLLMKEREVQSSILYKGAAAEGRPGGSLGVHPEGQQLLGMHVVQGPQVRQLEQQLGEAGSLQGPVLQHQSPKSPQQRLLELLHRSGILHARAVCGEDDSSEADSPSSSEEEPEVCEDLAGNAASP
Chain of human Peroxisome Proliferator-activated Receptor delta (PPARd), PPARD (gene 5467) (Q03181 whole entry, looked up, the tested form may be a part): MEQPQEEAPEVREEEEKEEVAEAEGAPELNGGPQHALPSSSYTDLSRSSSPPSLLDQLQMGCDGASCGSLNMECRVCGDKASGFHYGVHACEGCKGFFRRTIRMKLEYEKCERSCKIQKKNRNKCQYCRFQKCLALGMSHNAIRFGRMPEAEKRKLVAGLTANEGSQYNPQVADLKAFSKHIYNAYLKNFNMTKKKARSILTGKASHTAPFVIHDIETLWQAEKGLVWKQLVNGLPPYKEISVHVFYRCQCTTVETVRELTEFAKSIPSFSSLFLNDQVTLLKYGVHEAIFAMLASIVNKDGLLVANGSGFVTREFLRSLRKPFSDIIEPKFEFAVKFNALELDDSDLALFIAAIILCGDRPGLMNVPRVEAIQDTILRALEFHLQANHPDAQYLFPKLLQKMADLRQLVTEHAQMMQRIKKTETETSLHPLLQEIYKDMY
Chain of human Peroxisome Proliferator-activated Receptor alpha (PPARa), PPARA (gene 5465) (Q07869 whole entry, looked up, the tested form may be a part): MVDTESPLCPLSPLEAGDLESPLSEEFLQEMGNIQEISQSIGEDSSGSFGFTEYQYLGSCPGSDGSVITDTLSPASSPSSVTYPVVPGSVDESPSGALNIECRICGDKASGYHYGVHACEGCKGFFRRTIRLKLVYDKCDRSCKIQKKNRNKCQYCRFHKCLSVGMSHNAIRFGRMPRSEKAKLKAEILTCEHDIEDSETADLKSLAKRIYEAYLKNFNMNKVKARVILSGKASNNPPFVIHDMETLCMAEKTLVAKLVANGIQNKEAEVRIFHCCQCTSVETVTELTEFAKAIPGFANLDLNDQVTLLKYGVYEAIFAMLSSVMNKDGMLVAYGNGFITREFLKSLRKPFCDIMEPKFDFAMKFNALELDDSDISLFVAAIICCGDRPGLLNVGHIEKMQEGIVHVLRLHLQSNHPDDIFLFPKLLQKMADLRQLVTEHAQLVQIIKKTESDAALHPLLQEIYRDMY
Chain of human Retinoic Acid Receptor gamma (RARg), RARG (gene 5916) (P13631 whole entry, looked up, the tested form may be a part): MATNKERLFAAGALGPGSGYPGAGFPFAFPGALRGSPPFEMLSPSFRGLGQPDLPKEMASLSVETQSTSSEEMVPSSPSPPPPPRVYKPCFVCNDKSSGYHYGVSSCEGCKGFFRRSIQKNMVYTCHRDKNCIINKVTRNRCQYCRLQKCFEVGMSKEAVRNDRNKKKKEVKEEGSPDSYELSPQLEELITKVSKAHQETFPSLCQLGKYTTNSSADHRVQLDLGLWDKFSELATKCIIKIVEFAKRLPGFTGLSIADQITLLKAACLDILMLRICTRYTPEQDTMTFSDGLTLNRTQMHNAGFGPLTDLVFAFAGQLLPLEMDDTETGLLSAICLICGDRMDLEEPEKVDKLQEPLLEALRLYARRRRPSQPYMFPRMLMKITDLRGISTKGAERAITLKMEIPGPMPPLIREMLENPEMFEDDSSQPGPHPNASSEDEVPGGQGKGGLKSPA
Chain of human Retinoid X Receptor beta (RXRb), RXRB (gene 6257) (P28702 whole entry, looked up, the tested form may be a part): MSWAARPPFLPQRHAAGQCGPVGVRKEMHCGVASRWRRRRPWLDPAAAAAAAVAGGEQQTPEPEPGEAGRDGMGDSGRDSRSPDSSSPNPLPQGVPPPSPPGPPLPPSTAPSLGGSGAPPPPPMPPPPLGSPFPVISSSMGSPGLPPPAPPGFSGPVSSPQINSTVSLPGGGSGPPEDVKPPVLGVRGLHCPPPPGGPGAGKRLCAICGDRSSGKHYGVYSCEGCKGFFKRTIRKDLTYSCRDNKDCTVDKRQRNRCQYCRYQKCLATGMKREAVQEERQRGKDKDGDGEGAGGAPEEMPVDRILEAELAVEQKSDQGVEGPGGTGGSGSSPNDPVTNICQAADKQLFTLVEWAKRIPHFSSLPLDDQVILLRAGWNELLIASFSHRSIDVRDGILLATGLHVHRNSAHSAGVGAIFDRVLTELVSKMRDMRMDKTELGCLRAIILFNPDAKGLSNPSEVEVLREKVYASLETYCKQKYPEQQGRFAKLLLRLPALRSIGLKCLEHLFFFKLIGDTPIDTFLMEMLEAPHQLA
Chain of Nuclear receptor subfamily 1 group I member 2 (Homo sapiens) (O75469 whole entry, looked up, the tested form may be a part): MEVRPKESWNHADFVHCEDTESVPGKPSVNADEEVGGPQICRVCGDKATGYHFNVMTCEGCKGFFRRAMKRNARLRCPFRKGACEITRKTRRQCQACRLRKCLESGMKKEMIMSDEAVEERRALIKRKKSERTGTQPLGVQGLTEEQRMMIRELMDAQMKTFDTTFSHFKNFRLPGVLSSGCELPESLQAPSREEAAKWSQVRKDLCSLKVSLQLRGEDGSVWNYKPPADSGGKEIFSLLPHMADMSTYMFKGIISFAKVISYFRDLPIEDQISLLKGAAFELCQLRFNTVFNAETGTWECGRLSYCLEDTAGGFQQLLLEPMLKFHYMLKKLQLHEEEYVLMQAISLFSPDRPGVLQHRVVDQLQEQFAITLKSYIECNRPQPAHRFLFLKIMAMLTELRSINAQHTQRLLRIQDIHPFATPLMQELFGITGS
Chain of Peroxisome proliferator-activated receptor gamma (Homo sapiens) (P37231 whole entry, looked up, the tested form may be a part): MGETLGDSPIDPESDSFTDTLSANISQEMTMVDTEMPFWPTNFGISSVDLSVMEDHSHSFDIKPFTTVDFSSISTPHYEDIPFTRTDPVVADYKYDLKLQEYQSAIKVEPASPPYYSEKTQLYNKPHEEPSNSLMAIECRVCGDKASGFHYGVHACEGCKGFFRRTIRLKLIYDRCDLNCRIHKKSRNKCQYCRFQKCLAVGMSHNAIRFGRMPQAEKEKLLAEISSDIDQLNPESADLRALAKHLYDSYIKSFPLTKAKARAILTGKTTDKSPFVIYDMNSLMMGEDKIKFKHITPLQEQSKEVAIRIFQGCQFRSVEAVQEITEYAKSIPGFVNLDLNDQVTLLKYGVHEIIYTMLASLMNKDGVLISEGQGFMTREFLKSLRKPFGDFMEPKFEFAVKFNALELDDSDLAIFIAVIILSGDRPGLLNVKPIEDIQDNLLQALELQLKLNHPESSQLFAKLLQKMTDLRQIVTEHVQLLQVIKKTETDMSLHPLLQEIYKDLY
Chain of human RAR-related Orphan Receptor beta (RORb), RORB (gene 6096) (Q92753 whole entry, looked up, the tested form may be a part): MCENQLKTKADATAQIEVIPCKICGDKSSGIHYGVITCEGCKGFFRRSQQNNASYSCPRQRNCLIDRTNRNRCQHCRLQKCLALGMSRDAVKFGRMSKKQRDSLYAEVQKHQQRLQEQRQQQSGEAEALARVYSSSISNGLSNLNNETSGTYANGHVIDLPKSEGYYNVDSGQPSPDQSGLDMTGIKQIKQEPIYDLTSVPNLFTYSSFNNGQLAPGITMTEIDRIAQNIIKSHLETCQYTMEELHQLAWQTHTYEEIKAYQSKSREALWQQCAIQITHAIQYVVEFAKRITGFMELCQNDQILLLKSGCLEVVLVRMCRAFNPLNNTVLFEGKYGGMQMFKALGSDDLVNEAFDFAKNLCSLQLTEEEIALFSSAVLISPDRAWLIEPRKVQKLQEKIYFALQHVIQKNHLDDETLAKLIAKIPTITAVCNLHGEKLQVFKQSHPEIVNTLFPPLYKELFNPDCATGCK

Consider `COc1ccc(C(C)=O)cc1`, for which the compound was classed as inactive in experiment [1], in experiment [2], in [3], in experiment [4], in experiment [5] and in experiment [6]. Further, the call in [7] was inactive.
`c1ccc(Cc2ccccc2)cc1`: the result in [1], in experiment [2], in experiment [3], in experiment [4], in [6] and in experiment [8] was inactive. Further, the compound was classed as inactive in experiment [7].
Take `C=CC(C)(CCC=C(C)C)OC(=O)CC` (configuration not stated): the call in [1], in experiment [2], in experiment [3], in experiment [5], in experiment [6] and in experiment [8] was inactive.
Turning to `O=C1CCCCCCCCCCCC(=O)OCCO1`, the AC50 in experiment [1] is 54.3 µM (active). Further, the result in experiment [2], in experiment [3], in experiment [4], in experiment [5] and in experiment [7] was inactive.
For `CCCCCC1C(=O)CCC1CC(=O)OC` (configuration not stated), the result in experiment [1], in [9], in experiment [2], in [3], in [10] and in [6] was inactive. Also, the compound was classed as inactive in [8] and in experiment [7].
Regarding `CCC(C)COC(=O)CC(C)C` (configuration not stated), the result in experiment [1], in experiment [2], in experiment [3], in experiment [4], in experiment [6] and in experiment [8] was inactive. Also, in experiment [7], the outcome was inactive.
Take `CCOC(=O)COC(=O)c1ccccc1C(=O)OCC`: the outcome in [1] and in experiment [2] was inactive.
In the case of `Nc1ccc(O)c(N)c1`, the compound was classed as inactive in experiment [1], in [2], in experiment [3], in experiment [8] and in [7].
Turning to `CCCCCCCCCOS(=O)(=O)O`, the result in experiment [1] and in [3] was inactive. The half-maximal activity concentration (AC50) in experiment [2] is 30.6 µM (active).
In the case of `Cc1ccccc1S`, the compound was called inactive in experiment [1], in [3], in experiment [5], in experiment [8] and in [7]. Further, the AC50 in [2] is 41.6 µM (active).
For `C=C(C)C(=O)OCCC(C)OC(=O)C(=C)C` (configuration not stated), the compound was classed as inactive in [1], in experiment [3] and in experiment [8]. Moreover, the AC50 in experiment [2] was 47 µM (active).
Turning to `CC(C)=CCCC(C)=CC(=O)O`, the outcome in experiment [1], in experiment [3], in [5] and in experiment [8] was inactive. Also, in experiment [2], the concentration at half-maximal activity (AC50) is 57.3 µM (active).
For the compound `C=CCCCCCCCCC(=O)OCC`, the result in [1], in [3], in experiment [6] and in [7] was inactive. Moreover, the AC50 in [2] was 55.9 µM (active); in [8], 100 µM (active).
For the compound `CC(CCO)CC(C)(C)C` (configuration not stated), the call in experiment [1], in experiment [9], in experiment [2], in experiment [3], in experiment [10] and in experiment [4] was inactive. For the same compound, the compound was classed as inactive in experiment [6] and in [8].
In the case of `c1ccc2scnc2c1`, the compound was called inactive in experiment [1], in experiment [2], in [3], in experiment [5], in experiment [8] and in experiment [7].
In the case of `C=C(C)C(=O)OCCOCCOC(=O)C(=C)C`, the compound was called inactive in experiment [1], in [2], in experiment [3], in experiment [6] and in experiment [8].
As for `C=C(C)C(=O)OCCN(C)C`, the call in [1], in experiment [2], in experiment [3] and in experiment [10] was inactive.
For the compound `CCCCOC(=O)C(C)OC(=O)CCC` (configuration not stated), the outcome in experiment [1], in experiment [2], in experiment [3], in experiment [5] and in experiment [7] was inactive.
With `CCc1cccc(O)c1`, the result in experiment [1], in [2], in experiment [3], in [4], in experiment [5] and in experiment [6] was inactive. Moreover, in experiment [7], the compound was classed as inactive.
As for `COC(=O)c1cccc(C(=O)OC)c1`, the compound was called inactive in experiment [1], in [2], in [3], in experiment [10], in experiment [4] and in [5]. Moreover, the compound was called inactive in experiment [8].
Regarding `C=C(C)CCCC(C)CCO` (configuration not stated), the compound was called inactive in experiment [1], in experiment [6], in experiment [8] and in [7]. In addition, the AC50 is 41.9 µM (active) in experiment [2] and 9.99 µM (active) in experiment [3].
Turning to `CC(C)C(=O)OCC=Cc1ccccc1`, the outcome in experiment [11], in experiment [2], in [4], in [5] and in [6] was inactive. Also, the AC50 in experiment [3] is 22.1 µM (active).
As to `O=S(=O)(O)c1cc(S(=O)(=O)O)c2c(N=Nc3ccccc3)c(O)ccc2c1`, the call in experiment [1], in [3], in experiment [4], in experiment [6] and in experiment [7] was inactive.
Take `C1COCO1`: the result in experiment [1], in experiment [2] and in [7] was inactive.
Take `C[C@H](CCC(=O)O)[C@H]1CC[C@H]2[C@@H]3CC[C@@H]4C[C@H](O)CC[C@]4(C)[C@H]3CC[C@]12C`: the half-maximal activity concentration (AC50) is 54.1 µM (active) in experiment [11], 29.1 µM (active) in [2] and 8.67 µM (active) in experiment [3]. Also, the compound was called inactive in experiment [4], in [5] and in experiment [6].
For the compound `CNC(=C[N+](=O)[O-])NCCSCc1ccc(CN(C)C)o1`, the compound was classed as inactive in experiment [11], in experiment [2], in [3], in [10], in experiment [4] and in [5]. Moreover, the call in experiment [6] was inactive.
Consider `CC(CO)c1ccccc1` (configuration not stated), for which the result in [1], in experiment [3], in experiment [5], in experiment [8] and in [7] was inactive.
